According to PubChem BioAssay (Tox21):
Records with an inconclusive call do not appear. Calls of active or inactive are those of the source. Unless noted, calls follow the shape of the dose curve; as a rule, active = well fitted curve in the direction sought with a large enough effect in the repeat runs; inconclusive = weak or mixed curves; inactive = no such curve, though single readings can be large; an effect the other way counts as inactive or inconclusive.

Legend:
[1] = qHTS assay for small molecule agonists of the p53 signaling pathway (AID 651631; calls by dose curve; also: nearly all actives have a fitted effect of over 15% in size)
Summary of the method: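 Read-out is beta-lactamase FRET fluorescence measured 2 h after substrate addition at room temperature, in HCT-116 cells with a p53 response element-driven reporter exposed to compounds for 16 h at 37 °C.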

[2] = qHTS assay for small molecules that induce genotoxicity in human embryonic kidney cells expressing luciferase-tagged ATAD5 (AID 651632); also: nearly all actives have a fitted effect of over 15% in size
Summary of the method: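 Quantitative HTS in HEK293T expressing luciferase-tagged ATAD5, whose levels rise upon DNA damage. Exposure ran 16 hr at 37C and 5% CO2, with luminescence read 30 min after Amplite addition at room temperature.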

[3] = qHTS assay for small molecule agonists of the p53 signaling pathway - cell viability (AID 651633; calls by dose curve;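 also: p53RE-bla HCT reporter cells with a stable beta-lactamase p53 reporter; series mostly up to about 83 µM; nearly all actives have a fitted effect of over 30% in size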)
Summary of the method: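 p53RE-bla cells, seeded at 4,000 per well and rested 5 h at 37 C/5% CO2, received compounds in DMSO for 16 h at 37 C. CellTiter-Glo was then added, and luminescence was read after 30 min at room temperature to gauge cytotoxicity.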

[4] = qHTS assay for small molecules that induce genotoxicity in human embryonic kidney cells expressing luciferase-tagged ATAD5 - cell viability (AID 651634; calls by dose curve; also: nearly all actives have a fitted effect of over 25% in size)
Summary of the method: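 After 15.5 hr incubation with compound at 37C, 5% CO2, HEK293T ATAD5-luciferase cells received CellTiter-Fluor reagent; fluorescence intensity was quantified following 30 min at 37C.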

[5] = qHTS assay to test for compound auto fluorescence at 590 nm (red) in HepG2 cells (AID 720674)
Summary of the method: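 Rose Bengal sodium served as the red fluorophore standard. HepG2 monolayers (overnight attachment, MEM with 10% FBS) were exposed to test compounds for 1 hr at 37 C and read at Ex 540/Em 590 nm.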

[6] = qHTS assay to test for compound auto fluorescence at 535 nm (green) in HepG2 cells (AID 720675)
[7] = qHTS assay to test for compound auto fluorescence at 460 nm (blue) in HEK293 cells (AID 720678)
Summary of the method: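 Intrinsic compound fluorescence is recorded in live HEK293 cultures after overnight incubation at 37C, 5% CO2, using excitation 405 nm and emission 460 nm. Values are referenced to triamterene.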

[8] = qHTS assay to test for compound auto fluorescence at 590 nm (red) in HEK293 cells (AID 720679)
Summary of the method: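 Red autofluorescence, HEK293 cells: 2,000 cells/well; attach 4-5 hr 37C; add 23 nL cpd or DMSO; incubate o/n 37C 5% CO2; read Ex540/Em590; Rose Bengal sodium reference.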

[9] = qHTS assay to test for compound auto fluorescence at 460 nm (blue) in HEK293 cell free culture (AID 720681)
Summary of the method: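 Test compounds were pinned into cell-free culture medium (DMEM with 10% FBS) and fluorescence was read directly at Ex/Em 405/460 nm. Signals were expressed as fluorescence equivalents of triamterene, with DMSO vehicle as control.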

[10] = qHTS assay to test for compound auto fluorescence at 535 nm (green) in HEK293 cell free culture (AID 720682)
Summary of the method: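 Fluorescein serves as the green reference fluorophore; each compound's intrinsic emission at 535 nm (excitation 485 nm) is reported as an equivalent amount of that dye, measured in serum-containing DMEM without cells.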

[11] = qHTS assay to test for compound auto fluorescence at 590 nm (red) in HEK293 cell free culture (AID 720683)
Summary of the method: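 Tox21 10K library compounds were pinned into cell-free DMEM with 10% FBS and fluorescence was read at excitation 540 nm. Activity is expressed as Rose Bengal sodium equivalency.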

[12] = qHTS assay to test for compound auto fluorescence at 460 nm (blue) in HepG2 cell free culture (AID 720685)
Summary of the method: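 Cell-free plates of MEM plus 10% FBS received 23 nL compound or DMSO vehicle; blue-channel (405/460 nm) intensity scored against triamterene as reference fluorophore.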

[13] = qHTS assay to test for compound auto fluorescence at 535 nm (green) in HepG2 cell free culture (AID 720686)
[14] = qHTS assay to test for compound auto fluorescence at 460 nm (blue) in HepG2 cells (AID 720687)
Summary of the method: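 Cells (2,000/well in MEM with 10% FBS) attached overnight at 37 C, then were exposed to compound or DMSO for 1 hr at 37 C, 5% CO2. Fluorescence read at Ex/Em 405/460 nm, expressed as triamterene-equivalent signal.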

[15] = target: Glucocorticoid receptor (Homo sapiens) (UniProt P04150); assay: qHTS assay to identify small molecule agonists of the glucocorticoid receptor (GR) signaling pathway (AID 720691; active = well fitted activation curve with a large enough effect in the signal ratio in the repeat runs, not every such curve was filed as active; the % refers to the signal ratio)
Chain of Glucocorticoid receptor (Homo sapiens) (P04150 whole entry, looked up): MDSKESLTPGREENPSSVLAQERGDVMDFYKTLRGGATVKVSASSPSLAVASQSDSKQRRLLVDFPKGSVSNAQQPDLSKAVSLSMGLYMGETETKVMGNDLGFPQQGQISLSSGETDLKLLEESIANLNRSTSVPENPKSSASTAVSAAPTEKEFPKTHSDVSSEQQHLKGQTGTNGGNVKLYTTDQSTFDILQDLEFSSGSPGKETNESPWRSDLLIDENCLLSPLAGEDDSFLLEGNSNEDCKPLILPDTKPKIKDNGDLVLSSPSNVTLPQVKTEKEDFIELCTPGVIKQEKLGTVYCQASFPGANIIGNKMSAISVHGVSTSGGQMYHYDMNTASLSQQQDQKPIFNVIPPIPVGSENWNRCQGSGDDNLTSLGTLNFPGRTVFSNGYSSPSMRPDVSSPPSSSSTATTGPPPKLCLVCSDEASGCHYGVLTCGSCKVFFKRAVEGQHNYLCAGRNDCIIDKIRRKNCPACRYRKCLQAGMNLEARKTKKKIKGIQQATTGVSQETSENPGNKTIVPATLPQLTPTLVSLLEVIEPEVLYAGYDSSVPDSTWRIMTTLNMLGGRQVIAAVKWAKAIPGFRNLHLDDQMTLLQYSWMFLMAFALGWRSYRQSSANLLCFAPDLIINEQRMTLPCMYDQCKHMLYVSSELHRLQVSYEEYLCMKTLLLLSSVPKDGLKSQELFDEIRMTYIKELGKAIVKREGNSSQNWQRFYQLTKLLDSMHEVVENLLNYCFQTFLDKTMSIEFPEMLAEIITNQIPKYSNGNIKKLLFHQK
Summary of the method: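 Cells: GR-bla HeLa, endogenous GR with stably integrated GRE-beta-lactamase reporter. Treatment 18 h, 37 C, compounds delivered in DMSO. Detection via LiveBLAzer B/G FRET substrate, 2 h RT, fluorescence intensity.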

[16] = target: Glucocorticoid receptor (Homo sapiens) (UniProt P04150); assay: qHTS assay to identify small molecule antagonists of the glucocorticoid receptor (GR) signaling pathway (AID 720692; active = well fitted inhibition curve with a large enough effect in the signal ratio in the repeat runs, not every such curve was filed as active; the % refers to the signal ratio)
Summary of the method: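 Quantitative HTS in antagonist format: HeLa cells expressing endogenous GR and a stably integrated GRE-bla reporter, stimulated with 5 nM dexamethasone (final) alongside test compounds for 18 h.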

[17] = qHTS assay for small molecule disruptors of the mitochondrial membrane potential - cell viability (AID 720634; calls by dose curve;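 also: human HepG2 liver cancer cells; series mostly up to about 83 µM; nearly all actives have a fitted effect of over 20% in size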)
Summary of the method: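 ATP-based luminescent viability readout (CellTiter-Glo, 30 min, room temperature) in HepG2 cells multiplexed with the m-MPI membrane potential dye; compound exposure lasted 1 hr at 37 C.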

[18] = qHTS assay to test for compound auto fluorescence at 535 nm (green) in HEK293 cells (AID 720680)
[19] = qHTS assay to test for compound auto fluorescence at 590 nm (red) in HepG2 cell free culture (AID 720684)
Summary of the method: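 Ex 540 / Em 590 nm read of compound in cell-free MEM (10% FBS). Rose Bengal sodium reference.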

[20] = qHTS assay for small molecule disruptors of the mitochondrial membrane potential (AID 720635)
Summary of the method: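 HepG2 cells (2,000/well) attached overnight at 37C, then took compound for 1 hr at 37C, 5% CO2. Mito-MPS dye was added for 30 min; fluorescence was read at 490/535 nm (monomers) and 540/590 nm (aggregates).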
% is scaled to controls: 0 for no effect and ±100 for the full control effect.

CCOC(=O)C(C)O (configuration not stated)
inactive: Potency [1] | Potency [2] | Potency [3] | Potency [4] | outcome [5] | outcome [6] | Potency [7] | outcome [8] | Potency [9] | outcome [10] | outcome [11] | Potency [12] | outcome [13] | Potency [14] | Potency [15] | Potency [16]

CNCc1ccc(NC(=O)c2c[nH]c3c2C(=O)CCC3)cc1
inactive: Potency [1] | Potency [2] | Potency [3] | Potency [4] | outcome [17] | outcome [5] | Potency [7] | outcome [8] | outcome [18] | Potency [9] | outcome [10] | outcome [11] | outcome [19] | Potency [12] | outcome [13] | Potency [14] | Potency [15]

c1ccc2sc(SSc3nc4ccccc4s3)nc2c1
inactive: Potency [1] | Potency [2] | Potency [3] | outcome [17] | Potency [20] | outcome [5] | outcome [6] | Potency [7] | outcome [8] | outcome [18] | Potency [9] | outcome [10] | outcome [11] | Potency [12] | outcome [13] | Potency [14] | Potency [15] | Potency [16]

CCSC(=O)N(CC)CC
inactive: Potency [1] | Potency [2] | Potency [3] | Potency [4] | outcome [17] | outcome [5] | outcome [6] | Potency [7] | outcome [8] | Potency [9] | outcome [10] | outcome [11] | outcome [19] | Potency [12] | outcome [13] | Potency [14] | Potency [15] | Potency [16]

CC(=O)C(C)=O
inactive: Potency [1] | Potency [2] | Potency [3] | Potency [4] | outcome [5] | outcome [6] | Potency [7] | outcome [8] | outcome [18] | Potency [9] | outcome [10] | outcome [11] | outcome [19] | Potency [12] | outcome [13] | Potency [14] | Potency [15] | Potency [16]

CSSc1ccoc1C
inactive: Potency [1] | Potency [2] | Potency [3] | Potency [4] | outcome [17] | outcome [5] | outcome [6] | Potency [7] | outcome [8] | Potency [9] | outcome [10] | outcome [11] | Potency [12] | outcome [13] | Potency [14] | Potency [15]

O=C(NC(Cc1cc(=O)[nH]c2ccccc12)C(=O)O)c1ccc(Cl)cc1 (configuration not stated)
inactive: Potency [1] | Potency [2] | Potency [3] | Potency [4] | outcome [17] | outcome [5] | outcome [6] | Potency [7] | outcome [18] | Potency [9] | outcome [10] | outcome [11] | outcome [19] | Potency [12] | outcome [13] | Potency [14] | Potency [15]

COc1ccc(C)cc1
inactive: Potency [1] | Potency [2] | Potency [3] | Potency [4] | outcome [17] | outcome [5] | Potency [7] | outcome [8] | outcome [18] | Potency [9] | outcome [10] | outcome [11] | Potency [12] | outcome [13] | Potency [14] | Potency [15]

CC(O)Cn1cnc2c1c(=O)n(C)c(=O)n2C (configuration not stated)
inactive: Potency [1] | Potency [2] | Potency [3] | outcome [17] | Potency [20] | fluorescence, relative to Rose Bengal [5] -0.388% [at 18.6 µM] | fluorescence, % of fluorescein control [6] 0.0515% [at 18.6 µM] | fluorescence, % of triamterene [7] -0.0145% [at 18.6 µM] | fluorescence, % of fluorescent control [8] 0.0437% [at 18.6 µM] | fluorescence, % of fluorescein [18] -0.0718% [at 18.6 µM] | fluorescence, % of fluorescent control [9] -0.136% [at 18.6 µM] | activity change [10] -0.0176% [at 18.6 µM] | fluorescence, % of fluorescent control [11] 0.243% [at 18.6 µM] | fluorescence, % of Rose Bengal [19] -0.131% [at 18.6 µM] | fluorescence, % of fluorescent control [12] -0.0952% [at 18.6 µM] | fluorescence, % of fluorescein control [13] -0.0191% [at 18.6 µM] | fluorescence, % of fluorescent control [14] 0.0234% [at 18.6 µM]

O=C(O)c1cccc(Oc2ccccc2)c1
inactive: Potency [1] | Potency [2] | Potency [3] | outcome [17] | Potency [20] | outcome [5] | outcome [6] | Potency [7] | outcome [8] | outcome [18] | Potency [9] | outcome [10] | outcome [11] | outcome [19] | Potency [12] | outcome [13] | Potency [14] | Potency [15] | Potency [16]
